# Test results reported in publication PMC11006913.
# Changes are numbered by the printed parent chain.
# Assays:
# Assay in all cases: PBM; 200 nM protein, PBS
# Conditions in all cases: dsDNA, one strand shown
# SHOX [1] = target: SHOX (Homo sapiens, UniProt O15266 103-189)
# CRX [2] = target: CRX (Homo sapiens, UniProt O43186 26-111)
# HOXA7 [3] = target: HOXA7 (Homo sapiens, UniProt P31268 116-202)
# CRX [4] = target: CRX (Homo sapiens, UniProt O43186 26-111, E42D)
# MSX2 [5] = target: MSX2 (Homo sapiens, UniProt P35548 130-214, R199I)
# Sequence of MSX2 (Homo sapiens, UniProt P35548 130-214, R199I) (P35548 130-214 R199I): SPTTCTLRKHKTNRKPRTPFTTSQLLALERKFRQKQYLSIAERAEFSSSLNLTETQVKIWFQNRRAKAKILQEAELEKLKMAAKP
# SHOX [6] = target: SHOX (Homo sapiens, UniProt O15266 103-189, R173C)
# Sequence of SHOX (Homo sapiens, UniProt O15266 103-189, R173C) (O15266 103-189 R173C): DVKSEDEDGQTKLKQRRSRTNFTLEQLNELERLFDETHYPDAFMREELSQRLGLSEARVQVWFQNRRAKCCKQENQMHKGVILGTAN
# MSX2 [7] = target: MSX2 (Homo sapiens, UniProt P35548 130-214)
# Sequence of MSX2 (Homo sapiens, UniProt P35548 130-214) (P35548 130-214): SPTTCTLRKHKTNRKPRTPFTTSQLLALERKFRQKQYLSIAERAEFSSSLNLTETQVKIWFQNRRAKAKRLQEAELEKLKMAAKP
# MSX2 [8] = target: MSX2 (Homo sapiens, UniProt P35548 130-214, F161Y)
# Sequence of MSX2 (Homo sapiens, UniProt P35548 130-214, F161Y) (P35548 130-214 F161Y): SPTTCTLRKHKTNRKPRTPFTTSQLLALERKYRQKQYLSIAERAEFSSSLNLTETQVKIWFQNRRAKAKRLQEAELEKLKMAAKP
# HOXA7 [9] = target: HOXA7 (Homo sapiens, UniProt P31268 116-202, W177C)
# Sequence of HOXA7 (Homo sapiens, UniProt P31268 116-202, W177C) (P31268 116-202 W177C): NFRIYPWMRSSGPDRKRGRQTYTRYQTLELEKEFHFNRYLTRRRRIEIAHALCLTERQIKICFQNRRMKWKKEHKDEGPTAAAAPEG
# NKX3-2 [10] = target: NKX3-2 (Homo sapiens, UniProt P78367 192-278, P234S)
# Sequence of NKX3-2 (Homo sapiens, UniProt P78367 192-278, P234S) (P78367 192-278 P234S): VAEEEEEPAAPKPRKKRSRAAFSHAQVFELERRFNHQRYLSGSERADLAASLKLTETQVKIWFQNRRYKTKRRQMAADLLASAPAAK
# CRX [11] = target: CRX (Homo sapiens, UniProt O43186 26-111, R41L)
# Sequence of CRX (Homo sapiens, UniProt O43186 26-111, R41L) (O43186 26-111 R41L): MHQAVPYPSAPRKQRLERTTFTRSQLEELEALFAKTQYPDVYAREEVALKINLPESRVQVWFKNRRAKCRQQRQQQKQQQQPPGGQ
# NKX3-2 [12] = target: NKX3-2 (Homo sapiens, UniProt P78367 192-278)
# Sequence of NKX3-2 (Homo sapiens, UniProt P78367 192-278) (P78367 192-278): as the sequence (P78367 192-278 P234S) above, with S43P counted along it
# SIX6 [13] = target: T1, SIX6 (Homo sapiens, UniProt O95475 114-200, L167I)
# T1 sequence: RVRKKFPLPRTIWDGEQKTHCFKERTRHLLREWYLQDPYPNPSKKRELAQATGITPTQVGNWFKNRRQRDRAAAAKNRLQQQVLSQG
# SIX6 [14] = target: T2, SIX6 (Homo sapiens, UniProt O95475 114-200, L143V)
# T2 sequence: T1 sequence with L30V, I54L
# SIX6 [15] = target: T3, SIX6 (Homo sapiens, UniProt O95475 114-200, H141N)
# T3 sequence: T1 sequence with H28N, I54L
# SIX6 [16] = target: T4, SIX6 (Homo sapiens, UniProt O95475 114-200, T165P)
# T4 sequence: T1 sequence with T52P, I54L
# SIX6 [17] = target: T5, SIX6 (Homo sapiens, UniProt O95475 114-200, L167M)
# T5 sequence: T1 sequence with I54M
# SIX6 [18] = target: T6, SIX6 (Homo sapiens, UniProt O95475 114-200, L143M)
# T6 sequence: T1 sequence with L30M, I54L
# SIX6 [19] = target: T7, SIX6 (Homo sapiens, UniProt O95475 114-200, L143I)
# T7 sequence: T1 sequence with L30I, I54L
# SIX6 [20] = target: T8, SIX6 (Homo sapiens, UniProt O95475 114-200, T165G)
# T8 sequence: T1 sequence with T52G, I54L
# SIX6 [21] = target: T9, SIX6 (Homo sapiens, UniProt O95475 114-200, T139Q)
# T9 sequence: T1 sequence with T26Q, I54L
# SIX6 [22] = target: T10, SIX6 (Homo sapiens, UniProt O95475 114-200, T165A)
# T10 sequence: T1 sequence with T52A, I54L
# SIX6 [23] = target: T11, SIX6 (Homo sapiens, UniProt O95475 114-200, L167V)
# T11 sequence: T1 sequence with I54V
# SIX6 [24] = target: T12, SIX6 (Homo sapiens, UniProt O95475 114-200)
# T12 sequence: T1 sequence with I54L
# SIX6 [25] = target: T13, SIX6 (Homo sapiens, UniProt O95475 114-200, T165I)
# T13 sequence: T1 sequence with T52I, I54L
# VENTX [26] = target: T14, VENTX (Homo sapiens, UniProt O95231 78-163, R121Q)
# T14 sequence: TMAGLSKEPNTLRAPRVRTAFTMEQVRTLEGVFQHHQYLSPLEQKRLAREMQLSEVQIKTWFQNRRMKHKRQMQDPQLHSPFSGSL
# HOXC9 [27] = target: HOXC9 (Homo sapiens, UniProt P31274 178-260, K195R)
# Sequence of HOXC9 (Homo sapiens, UniProt P31274 178-260, K195R) (P31274 178-260 K195R): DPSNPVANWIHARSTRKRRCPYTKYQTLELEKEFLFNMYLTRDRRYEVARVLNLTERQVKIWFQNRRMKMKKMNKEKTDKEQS
# VENTX [28] = target: T15, VENTX (Homo sapiens, UniProt O95231 78-163)
# T15 sequence: T14 sequence with Q44R
# VENTX [29] = target: T16, VENTX (Homo sapiens, UniProt O95231 78-163, Y115F)
# T16 sequence: T14 sequence with Y38F, Q44R
# HOXC9 [30] = target: HOXC9 (Homo sapiens, UniProt P31274 178-260)
# Sequence of HOXC9 (Homo sapiens, UniProt P31274 178-260) (P31274 178-260): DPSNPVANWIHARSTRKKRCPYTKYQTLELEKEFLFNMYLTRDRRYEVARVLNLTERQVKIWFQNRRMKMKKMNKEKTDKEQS
# HOXC9 [31] = target: HOXC9 (Homo sapiens, UniProt P31274 178-260, R193K)
# Sequence of HOXC9 (Homo sapiens, UniProt P31274 178-260, R193K) (P31274 178-260 R193K): as the sequence (P31274 178-260) above, with R16K counted along it
# HOXC9 [32] = target: HOXC9 (Homo sapiens, UniProt P31274 178-260, R222W)
# Sequence of HOXC9 (Homo sapiens, UniProt P31274 178-260, R222W) (P31274 178-260 R222W): as the sequence (P31274 178-260) above, with R45W counted along it
# HOXB9 [33] = target: HOXB9 (Homo sapiens, UniProt P17482 171-250, T197M)
# Sequence of HOXB9 (Homo sapiens, UniProt P17482 171-250, T197M) (P17482 171-250 T197M): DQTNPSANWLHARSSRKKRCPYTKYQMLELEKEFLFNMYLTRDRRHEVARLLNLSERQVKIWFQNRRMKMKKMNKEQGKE
# HOXB9 [34] = target: HOXB9 (Homo sapiens, UniProt P17482 171-250)
# Sequence of HOXB9 (Homo sapiens, UniProt P17482 171-250) (P17482 171-250): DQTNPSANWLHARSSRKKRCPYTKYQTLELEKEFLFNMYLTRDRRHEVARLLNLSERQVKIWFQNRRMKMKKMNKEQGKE
# PROP1 [35] = target: PROP1 (Homo sapiens, UniProt O75360 56-141)
# Sequence of PROP1 (Homo sapiens, UniProt O75360 56-141) (O75360 56-141): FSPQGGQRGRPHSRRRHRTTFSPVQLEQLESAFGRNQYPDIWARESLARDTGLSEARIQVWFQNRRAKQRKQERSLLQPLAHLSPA
# PROP1 [36] = target: PROP1 (Homo sapiens, UniProt O75360 56-141, R99H)
# Sequence of PROP1 (Homo sapiens, UniProt O75360 56-141, R99H) (O75360 56-141 R99H): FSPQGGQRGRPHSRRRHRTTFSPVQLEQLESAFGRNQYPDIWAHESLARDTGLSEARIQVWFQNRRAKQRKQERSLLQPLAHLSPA
# HOXB9 [37] = target: HOXB9 (Homo sapiens, UniProt P17482 171-250, R186Q)
# Sequence of HOXB9 (Homo sapiens, UniProt P17482 171-250, R186Q) (P17482 171-250 R186Q): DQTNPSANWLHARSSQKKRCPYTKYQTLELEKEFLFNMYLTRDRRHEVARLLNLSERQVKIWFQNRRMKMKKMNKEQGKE
# PROP1 [38] = target: PROP1 (Homo sapiens, UniProt O75360 56-141, F88S)
# Sequence of PROP1 (Homo sapiens, UniProt O75360 56-141, F88S) (O75360 56-141 F88S): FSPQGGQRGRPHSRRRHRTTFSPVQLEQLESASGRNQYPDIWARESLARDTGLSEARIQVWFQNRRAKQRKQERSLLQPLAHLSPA
# HOXB6 [39] = target: HOXB6 (Homo sapiens, UniProt P17509 132-218, K202E)
# Sequence of HOXB6 (Homo sapiens, UniProt P17509 132-218, K202E) (P17509 132-218 K202E): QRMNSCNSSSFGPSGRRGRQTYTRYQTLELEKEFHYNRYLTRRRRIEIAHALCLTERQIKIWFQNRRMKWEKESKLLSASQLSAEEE
# HOXB6 [40] = target: HOXB6 (Homo sapiens, UniProt P17509 132-218)
# Sequence of HOXB6 (Homo sapiens, UniProt P17509 132-218) (P17509 132-218): as the sequence (P17509 132-218 K202E) above, with E71K counted along it
# ALX4 [41] = target: ALX4 (Homo sapiens, UniProt Q9H161 200-286)
# Sequence of ALX4 (Homo sapiens, UniProt Q9H161 200-286) (Q9H161 200-286): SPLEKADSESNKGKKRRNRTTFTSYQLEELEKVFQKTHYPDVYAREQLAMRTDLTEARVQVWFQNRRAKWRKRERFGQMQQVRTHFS
# ALX4 [42] = target: ALX4 (Homo sapiens, UniProt Q9H161 200-286, Q225E)
# Sequence of ALX4 (Homo sapiens, UniProt Q9H161 200-286, Q225E) (Q9H161 200-286 Q225E): as the sequence (Q9H161 200-286) above, with Q26E counted along it
# VAX1 [43] = target: VAX1 (Homo sapiens, UniProt Q5SQQ9 86-172)
# Sequence of VAX1 (Homo sapiens, UniProt Q5SQQ9 86-172) (Q5SQQ9 86-172): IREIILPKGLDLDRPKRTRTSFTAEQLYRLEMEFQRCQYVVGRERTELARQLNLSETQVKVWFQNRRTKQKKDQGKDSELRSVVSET
# VAX1 [44] = target: VAX1 (Homo sapiens, UniProt Q5SQQ9 86-172, T142I)
# Sequence of VAX1 (Homo sapiens, UniProt Q5SQQ9 86-172, T142I) (Q5SQQ9 86-172 T142I): as the sequence (Q5SQQ9 86-172) above, with T57I counted along it
# VAX1 [45] = target: VAX1 (Homo sapiens, UniProt Q5SQQ9 86-172, K157R)
# Sequence of VAX1 (Homo sapiens, UniProt Q5SQQ9 86-172, K157R) (Q5SQQ9 86-172 K157R): as the sequence (Q5SQQ9 86-172) above, with K72R counted along it
# Sequence of SHOX (Homo sapiens, UniProt O15266 103-189) (O15266 103-189): as the sequence (O15266 103-189 R173C) above, with C71R counted along it
# Sequence of HOXA7 (Homo sapiens, UniProt P31268 116-202) (P31268 116-202): as the sequence (P31268 116-202 W177C) above, with C62W counted along it
# Sequence of CRX (Homo sapiens, UniProt O43186 26-111, E42D) (O43186 26-111 E42D): as the sequence (O43186 26-111 R41L) above, with L16R, E17D counted along it
# Sequence of CRX (Homo sapiens, UniProt O43186 26-111) (O43186 26-111): as the sequence (O43186 26-111 R41L) above, with L16R counted along it
sequence,measurement,setting,value
GCCTCGCC,binding signal,SHOX [1],"7.06 upbm affinity estimate (log intensity, higher = more binding, comparable within an allelic series)"
same,binding signal,CRX [2],"8.26 upbm affinity estimate (log intensity, higher = more binding, comparable within an allelic series)"
same,binding signal,HOXA7 [3],"8.38 upbm affinity estimate (log intensity, higher = more binding, comparable within an allelic series)"
same,binding signal,CRX [4],"8.29 upbm affinity estimate (log intensity, higher = more binding, comparable within an allelic series)"
same,binding signal,MSX2 [5],"9.34 upbm affinity estimate (log intensity, higher = more binding, comparable within an allelic series)"
same,binding signal,SHOX [6],"7.02 upbm affinity estimate (log intensity, higher = more binding, comparable within an allelic series)"
same,binding signal,MSX2 [7],"9.36 upbm affinity estimate (log intensity, higher = more binding, comparable within an allelic series)"
same,binding signal,MSX2 [8],"9.46 upbm affinity estimate (log intensity, higher = more binding, comparable within an allelic series)"
same,binding signal,HOXA7 [9],"8.26 upbm affinity estimate (log intensity, higher = more binding, comparable within an allelic series)"
same,binding signal,NKX3-2 [10],"10.6 upbm affinity estimate (log intensity, higher = more binding, comparable within an allelic series)"
same,binding signal,CRX [11],"8.24 upbm affinity estimate (log intensity, higher = more binding, comparable within an allelic series)"
same,binding signal,NKX3-2 [12],"10.4 upbm affinity estimate (log intensity, higher = more binding, comparable within an allelic series)"
CCGGCCAC,binding signal,SHOX [1],"7.3 upbm affinity estimate (log intensity, higher = more binding, comparable within an allelic series)"
same,binding signal,SIX6 [13],"8.84 upbm affinity estimate (log intensity, higher = more binding, comparable within an allelic series)"
same,binding signal,SIX6 [14],"8.77 upbm affinity estimate (log intensity, higher = more binding, comparable within an allelic series)"
same,binding signal,SIX6 [15],"8.85 upbm affinity estimate (log intensity, higher = more binding, comparable within an allelic series)"
same,binding signal,SIX6 [16],"8.87 upbm affinity estimate (log intensity, higher = more binding, comparable within an allelic series)"
same,binding signal,SIX6 [17],"8.86 upbm affinity estimate (log intensity, higher = more binding, comparable within an allelic series)"
same,binding signal,SIX6 [18],"8.73 upbm affinity estimate (log intensity, higher = more binding, comparable within an allelic series)"
same,binding signal,SIX6 [19],"8.81 upbm affinity estimate (log intensity, higher = more binding, comparable within an allelic series)"
same,binding signal,SIX6 [20],"8.89 upbm affinity estimate (log intensity, higher = more binding, comparable within an allelic series)"
same,binding signal,SIX6 [21],"8.81 upbm affinity estimate (log intensity, higher = more binding, comparable within an allelic series)"
same,binding signal,SIX6 [22],"8.81 upbm affinity estimate (log intensity, higher = more binding, comparable within an allelic series)"
same,binding signal,SHOX [6],"7.14 upbm affinity estimate (log intensity, higher = more binding, comparable within an allelic series)"
same,binding signal,SIX6 [23],"8.82 upbm affinity estimate (log intensity, higher = more binding, comparable within an allelic series)"
same,binding signal,SIX6 [24],"8.74 upbm affinity estimate (log intensity, higher = more binding, comparable within an allelic series)"
same,binding signal,SIX6 [25],"8.83 upbm affinity estimate (log intensity, higher = more binding, comparable within an allelic series)"
CGTGAGAG,binding signal,SHOX [1],"7.22 upbm affinity estimate (log intensity, higher = more binding, comparable within an allelic series)"
same,binding signal,VENTX [26],"8.23 upbm affinity estimate (log intensity, higher = more binding, comparable within an allelic series)"
same,binding signal,HOXC9 [27],"9.74 upbm affinity estimate (log intensity, higher = more binding, comparable within an allelic series)"
same,binding signal,VENTX [28],"8.19 upbm affinity estimate (log intensity, higher = more binding, comparable within an allelic series)"
same,binding signal,VENTX [29],"8.23 upbm affinity estimate (log intensity, higher = more binding, comparable within an allelic series)"
same,binding signal,HOXC9 [30],"9.82 upbm affinity estimate (log intensity, higher = more binding, comparable within an allelic series)"
same,binding signal,SHOX [6],"7.25 upbm affinity estimate (log intensity, higher = more binding, comparable within an allelic series)"
same,binding signal,HOXC9 [31],"9.77 upbm affinity estimate (log intensity, higher = more binding, comparable within an allelic series)"
same,binding signal,HOXC9 [32],"9.81 upbm affinity estimate (log intensity, higher = more binding, comparable within an allelic series)"
CCGCATCC,binding signal,SHOX [1],"7.26 upbm affinity estimate (log intensity, higher = more binding, comparable within an allelic series)"
same,binding signal,VENTX [26],"8.27 upbm affinity estimate (log intensity, higher = more binding, comparable within an allelic series)"
same,binding signal,HOXB9 [33],"8.5 upbm affinity estimate (log intensity, higher = more binding, comparable within an allelic series)"
same,binding signal,VENTX [28],"8.44 upbm affinity estimate (log intensity, higher = more binding, comparable within an allelic series)"
same,binding signal,VENTX [29],"8.27 upbm affinity estimate (log intensity, higher = more binding, comparable within an allelic series)"
same,binding signal,HOXB9 [34],"8.49 upbm affinity estimate (log intensity, higher = more binding, comparable within an allelic series)"
same,binding signal,SHOX [6],"7.23 upbm affinity estimate (log intensity, higher = more binding, comparable within an allelic series)"
same,binding signal,PROP1 [35],"6.85 upbm affinity estimate (log intensity, higher = more binding, comparable within an allelic series)"
same,binding signal,PROP1 [36],"6.89 upbm affinity estimate (log intensity, higher = more binding, comparable within an allelic series)"
same,binding signal,HOXB9 [37],"8.51 upbm affinity estimate (log intensity, higher = more binding, comparable within an allelic series)"
same,binding signal,PROP1 [38],"6.67 upbm affinity estimate (log intensity, higher = more binding, comparable within an allelic series)"
GCTCCGAC,binding signal,SHOX [1],"7.2 upbm affinity estimate (log intensity, higher = more binding, comparable within an allelic series)"
same,binding signal,VENTX [26],"8.1 upbm affinity estimate (log intensity, higher = more binding, comparable within an allelic series)"
same,binding signal,VENTX [28],"8.29 upbm affinity estimate (log intensity, higher = more binding, comparable within an allelic series)"
same,binding signal,VENTX [29],"8.19 upbm affinity estimate (log intensity, higher = more binding, comparable within an allelic series)"
same,binding signal,HOXB6 [39],"9.12 upbm affinity estimate (log intensity, higher = more binding, comparable within an allelic series)"
same,binding signal,SHOX [6],"7.25 upbm affinity estimate (log intensity, higher = more binding, comparable within an allelic series)"
same,binding signal,HOXB6 [40],"9.05 upbm affinity estimate (log intensity, higher = more binding, comparable within an allelic series)"
ACGTAATC,binding signal,SHOX [1],"8.86 upbm affinity estimate (log intensity, higher = more binding, comparable within an allelic series)"
CCGGTCTC,binding signal,SHOX [1],"7.18 upbm affinity estimate (log intensity, higher = more binding, comparable within an allelic series)"
same,binding signal,VENTX [26],"8.15 upbm affinity estimate (log intensity, higher = more binding, comparable within an allelic series)"
same,binding signal,VENTX [28],"8.23 upbm affinity estimate (log intensity, higher = more binding, comparable within an allelic series)"
same,binding signal,HOXA7 [3],"8.45 upbm affinity estimate (log intensity, higher = more binding, comparable within an allelic series)"
same,binding signal,ALX4 [41],"8.33 upbm affinity estimate (log intensity, higher = more binding, comparable within an allelic series)"
same,binding signal,VENTX [29],"8.1 upbm affinity estimate (log intensity, higher = more binding, comparable within an allelic series)"
same,binding signal,ALX4 [42],"8.34 upbm affinity estimate (log intensity, higher = more binding, comparable within an allelic series)"
same,binding signal,SHOX [6],"7.23 upbm affinity estimate (log intensity, higher = more binding, comparable within an allelic series)"
same,binding signal,VAX1 [43],"7.31 upbm affinity estimate (log intensity, higher = more binding, comparable within an allelic series)"
same,binding signal,VAX1 [44],"7.3 upbm affinity estimate (log intensity, higher = more binding, comparable within an allelic series)"
same,binding signal,HOXA7 [9],"8.44 upbm affinity estimate (log intensity, higher = more binding, comparable within an allelic series)"
same,binding signal,VAX1 [45],"7.04 upbm affinity estimate (log intensity, higher = more binding, comparable within an allelic series)"
